Screening data: PubChem, National Center for Advancing Translational Sciences (NCATS)
The list is not random: actives were taken first. Their share in the collection is about 0.96%.
Rhodamine autofl: rhodamine region autofluorescence; 0.05% of 59,000 active; max dye-equivalent concentration, M; Rhodamine-region fluorescence, 547/598 nm, Tris buffer; hits give high values; in the data active = max dye-equivalent concentration above about 11 nM; inconclusive = between about 1.1 nM and that limit
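A six-point rhodamine series on each plate calibrates the signal. Compounds sit in 100 mM Tris (pH 8.0) for 15 min at ambient temperature before imaging through 547 nm/598 nm filters.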
A647 fluor: compound fluoresces in the A647 spectral region | Compound fluorescence, A647 channel (570/671 nm), Tris buffer | max dye-equivalent concentration, M | 59,000 tested, under 10 active | AID 592
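Buffer was dispensed, compounds and Alexa 647 standards were pin-transferred, and plates sat 15 min at room temperature. Intensity at 570/671 nm was then converted to dye-equivalent concentration using the plate's A647 standard curve.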
A488 autofl: A488 region autofluorescence | compound autofluorescence, A488 spectral region, dye equivalency; Compound Type: qHTS ECL - MLSMR | max dye equivalency, M | 0.1% of 59,000 active | AID 591
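Readout is A488 dye-equivalent concentration, calibrated by a per-plate six-point Alexa 488 series. Compounds in 100 mM Tris buffer pH 8.0 were incubated 15 min at room temperature. Plates were imaged using 480 nm excitation/540 nm emission filters.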
Fluorescein autfl: compound fluoresces in the fluorescein spectral region. Compound autofluorescence, 480/540 nm, fluorescein-equivalent; hits give high values. max fluorescein-equivalent concentration, M. 0.91% of 59,000 active; in the data active = max fluorescein-equivalent concentration above about 10 nM; inconclusive = between about 1.1 nM and that limit
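Compounds (23 nL) in 100 mM Tris pH 8.0, 15 min at room temperature, then fluorescence read at 480 nm excitation/540 nm emission. Signal converted to fluorescein-equivalent concentration from an on-plate fluorescein standard curve.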
Resorufin autofl: compound fluoresces in the resorufin spectral region. max dye-equivalent concentration, M. 0.04% of 59,000 active. Compound fluorescence, resorufin region 547/598 nm, buffer; hits give high values
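Tris 100 mM pH 8.0; compound added, 15 min RT; CCD imager read, ex 547 nm/em 598 nm; signal normalized to resorufin standard curve (six concentrations per plate) as dye-equivalent concentration.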
Texas Red fluor: compound fluoresces in the Texas Red spectral region; Compound fluorescence, Texas Red channel, 547/618 nm; hits give high values; max dye-equivalent concentration, M; 0.06% of 59,000 active; in the data active = max dye-equivalent concentration above about 10 nM; inconclusive = between about 1.1 nM and that limit
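qHTS profiling of intrinsic compound fluorescence; 100 mM Tris pH 8.0; 15 min RT; ex 547 / em 618 nm; response expressed as Texas Red dye-equivalent concentration from six-point plate standard.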
Of the large screens only hits and unclear results are named; the others gave an inactive call. Unless noted, the rule behind the calls is not given here.

CC(=O)c1ccc(N2C(=O)C3C(C2=O)C(C(=O)c2ccc(Cl)cc2)N2CCCC32)cc1 (configuration not stated)	A488 autofl inconclusive, Fluorescein autfl 1.32e-07M
COc1ncc2nc(-c3cn(C)c4ccccc34)c(=O)n(-c3ccccc3)c2n1	Fluorescein autfl 1.5e-08M
C/C(=C\COc1cc(=O)[nH]c2ccccc12)CC[C@@H](O)C(C)(C)O	none
O=c1nccc(NCc2ccco2)[nH]1	Fluorescein autfl inconclusive, Texas Red fluor inconclusive
CCOC(=O)C1CCN(c2nc3ccccc3nc2C(C#N)C(=O)OC(C)C)CC1 (configuration not stated)	Fluorescein autfl 1.29e-08M
O=C(O)c1ccc2c(c1)NC(=O)C(N1CCCC1)S2 (configuration not stated)	Fluorescein autfl 1.12e-08M
O=C(c1ccco1)[C@@H]1[C@@H]2C(=O)N(c3ccccc3)C(=O)[C@@H]2C2c3ccccc3C=CN21 (some centres not stated)	Fluorescein autfl 1.8e-08M
Cc1nnc(SCc2ccccc2)n1N	none
CCN1CCC[C@@H]1CNC(=O)c1c(OC)ccc(I)c1O	Texas Red fluor inconclusive
O=c1c(O)c(-c2cccs2)oc2ccccc12	A488 autofl inconclusive, Fluorescein autfl 3.22e-08M, Texas Red fluor inconclusive
Nc1ccc(C(=O)O)c(O)c1	Fluorescein autfl inconclusive
Cc1c(-n2cc(C(=O)c3ccccc3O)cc(C#N)c2=O)c(=O)n(-c2ccccc2)n1C	A488 autofl inconclusive, Fluorescein autfl 3.75e-08M
CC[C@H](C)[C@@H]1O[C@]2(CC[C@@H]1C)C[C@H]1C[C@H](CC=C(C)[C@@H](O[C@H]3C[C@H](OC)[C@H](O[C@H]4C[C@H](OC)[C@H](O)[C@H](C)O4)[C@H](C)O3)[C@@H](C)C=CC=C3CO[C@@H]4[C@@H](O)C(C)=C[C@H](C(=O)O1)[C@@]34O)O2	none
CN1[C@@H]2CC(OC(=O)[C@@H](CO)c3ccccc3)C[C@H]1[C@H]1O[C@H]12 (some centres not stated)	Fluorescein autfl inconclusive
CC1C2C(c3ccccc3)N(C)C(=O)N(C)C2N(C)C(=O)N1C (configuration not stated)	Fluorescein autfl 1.5e-08M
CN1CC=C2C(C#N)=C(N)C(C#N)(C#N)[C@H](c3cccc(Cl)c3)C2C1 (some centres not stated)	A488 autofl inconclusive, Fluorescein autfl 4.1e-08M, Texas Red fluor inconclusive
C[C@@H]1C(=O)O[C@@H]2C[C@@]34[C@H]5C[C@@H](C(C)(C)C)[C@@]36[C@@H](OC(=O)[C@@H]6O)O[C@]4(C(=O)O5)[C@@]12O	none
O=C(Nc1ccc2c(c1)OCO2)C1CCCN(c2nc3ccccc3s2)C1 (configuration not stated)	Rhodamine autofl 1.22e-08M, Fluorescein autfl inconclusive, Resorufin autofl inconclusive, Texas Red fluor 2.59e-08M
CN(CCO)C(=O)c1cccc2c1-c1ccccc1C2=O	none
Cc1ccc(N2C(=O)[C@@H]3[C@H](C2=O)C2c4ccccc4C=CN2[C@@H]3C(=O)c2ccco2)cc1 (some centres not stated)	Fluorescein autfl 1.1e-08M, Texas Red fluor inconclusive
Cc1ccccc1CNc1ncnc2c1ncn2[C@@H]1O[C@@H](CO)[C@H](O)[C@@H]1O	Fluorescein autfl 2e-08M, Texas Red fluor inconclusive
N#Cc1c(N)sc2c1CCCCCC2	none
COc1cc(/C=C/C(=O)CC(=O)/C=C/c2ccc(O)c(OC)c2)ccc1O	Fluorescein autfl inconclusive
OC[C@@H]1O[C@@H](n2cnc3c(Nc4ccccc4)ncnc32)[C@@H](O)[C@H]1O	Fluorescein autfl inconclusive
CC(=O)C1=C(C)N=c2s/c(=C/c3ccc4c(c3)OCO4)c(=O)n2C1c1ccc(N(C)C)cc1 (configuration not stated)	none
N#Cc1c(N)sc(=S)c2c1CCCC2	A488 autofl inconclusive, Fluorescein autfl 6.77e-08M, Texas Red fluor inconclusive
O=C(NCc1ccc2[nH]c3c(c2c1)CCCC3)N1CCOCC1	Fluorescein autfl 1.46e-08M
O=C(c1ccco1)N1CCN(c2nc3ccccc3n3nnnc23)CC1	Fluorescein autfl 1e-08M, Texas Red fluor inconclusive
C=C(CO)[C@H]1Cc2c(ccc3c(=O)c4c(oc23)COc2cc(OC)c(OC)cc2-4)O1	Fluorescein autfl inconclusive
O=C1OC(=O)[C@@H]2[C@@H]1[C@@H]1CC[C@H]2O1	Fluorescein autfl inconclusive
O=c1[nH]c(=O)n([C@H]2C[C@H](O)[C@H](CO)O2)cc1/C=C\Br	Texas Red fluor inconclusive
CN(C)c1ccc(/C=c2\sc3n(c2=O)CCCN=3)cc1	Fluorescein autfl 1.45e-08M
CCNc1ncc2nc(-c3cn(C)c4ccccc34)c(=O)n(-c3ccccc3)c2n1	Fluorescein autfl 1.1e-08M
Cc1ccc(N2C(=O)C3C(C2=O)C(C(=O)c2ccc(Cl)cc2)N2CCCC32)cc1 (configuration not stated)	A488 autofl inconclusive, Fluorescein autfl 3.12e-08M
CO/N=C(\C(=O)N[C@@H]1C(=O)N2C(C(=O)O)=C(CSc3nc(=O)c(O)nn3C)CS[C@@H]12)c1csc(N)n1	Fluorescein autfl inconclusive
CCOC(=O)SC1=N/C(=C\c2ccc(N(C)C)cc2)C(=O)S1	Fluorescein autfl 1e-08M
CC(=O)N1C(=O)N(C(C)=O)C2C1N(C(C)=O)C(=O)N2C(C)=O (configuration not stated)	none
CCOC(=O)c1sc(SCC(=O)Nc2ccc(N(C)C)cc2)nc1N	none
CCCC[C@]1(C2CCCC2)Cc2cc(OCC(=O)O)c(Cl)c(Cl)c2C1=O	Fluorescein autfl inconclusive
CN1CC=C2C(C#N)=C(N)C(C#N)(C#N)C(CCc3ccccc3)C2C1 (configuration not stated)	A488 autofl inconclusive, Fluorescein autfl 4.3e-08M, Texas Red fluor inconclusive
C=CCn1c(=O)/c(=C/c2cc(OC)c(OC)c(OC)c2)s/c1=C(/C#N)c1nc2ccccc2n1C	A488 autofl 1.45e-08M, Fluorescein autfl 2.78e-07M
COCCn1c(=O)c(-c2ccc(OC)cc2)nc2cnc(Nc3ccccc3)nc21	Fluorescein autfl 2.38e-08M
CN1C(=O)c2cccc(N(C)C)c2C1=O	Fluorescein autfl inconclusive
CC1CCc2cccc3c2N1c1cc(C#N)c(C#N)cc1O3 (configuration not stated)	A488 autofl inconclusive, Fluorescein autfl 6.28e-08M, Texas Red fluor inconclusive
CCOC(=O)c1sc(N)c(C#N)c1CSc1nc2ccc(OCC)cc2[nH]1	none
COc1cccc(C2=CC(c3ccc(C)cc3)n3ncnc3N2)c1 (configuration not stated)	Fluorescein autfl 1e-08M, Texas Red fluor inconclusive
O=C(O)CCCC[C@@H]1SC[C@H]2NC(=O)N[C@H]12	none
Cc1cc(N2CCOCC2)n2nc(-c3cccc(F)c3)cc2n1	Fluorescein autfl 1.1e-08M
O=c1c(-c2ccc(Cl)cc2)nc2cnc(N3CCOCC3)nc2n1C1CC1	Fluorescein autfl 1.05e-08M
